Drawing on PubChem BioAssay AID2156 (Johns Hopkins Ion Channel Center, 2009), this text covers B-score for 92 molecules.

Screen size: about 310,000 compounds; about 3,400 (1.1%) were called active. This excerpt belongs to a sample that is enriched for actives. Values without a mark were called inactive.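 How the source made its calls: active means fluorescence ratio B-score at most minus 3 library SDs, with starting brightness B-score within 2 library SDs (cut at about -5.5 in these data); inactive means the rest, inconclusive results apart.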

Sequence of Potassium voltage-gated channel subfamily KQT member 2 (Rattus norvegicus) (O88943 whole entry, looked up): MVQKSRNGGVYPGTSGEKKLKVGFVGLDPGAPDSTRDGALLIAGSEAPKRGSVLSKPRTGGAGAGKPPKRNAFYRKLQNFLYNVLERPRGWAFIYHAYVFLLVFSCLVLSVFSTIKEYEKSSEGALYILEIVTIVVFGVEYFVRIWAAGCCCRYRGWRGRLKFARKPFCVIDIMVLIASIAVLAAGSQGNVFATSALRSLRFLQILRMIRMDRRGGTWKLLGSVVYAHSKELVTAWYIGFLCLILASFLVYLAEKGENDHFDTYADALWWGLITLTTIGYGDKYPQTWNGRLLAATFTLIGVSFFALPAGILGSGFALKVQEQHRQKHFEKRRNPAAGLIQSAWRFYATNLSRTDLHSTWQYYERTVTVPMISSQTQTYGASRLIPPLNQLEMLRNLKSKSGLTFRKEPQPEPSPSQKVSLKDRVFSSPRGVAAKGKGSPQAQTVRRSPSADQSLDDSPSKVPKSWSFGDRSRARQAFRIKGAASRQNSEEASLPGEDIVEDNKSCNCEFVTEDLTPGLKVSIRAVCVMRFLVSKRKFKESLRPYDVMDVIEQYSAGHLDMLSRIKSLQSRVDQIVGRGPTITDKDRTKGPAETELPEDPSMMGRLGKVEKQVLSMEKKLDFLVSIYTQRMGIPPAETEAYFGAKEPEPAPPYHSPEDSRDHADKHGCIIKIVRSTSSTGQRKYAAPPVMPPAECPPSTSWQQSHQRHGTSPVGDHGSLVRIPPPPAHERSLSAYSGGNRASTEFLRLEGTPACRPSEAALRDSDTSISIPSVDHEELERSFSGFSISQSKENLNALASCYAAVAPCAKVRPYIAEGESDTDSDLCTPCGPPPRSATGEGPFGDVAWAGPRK

This experiment has as its target Potassium voltage-gated channel subfamily KQT member 2 (Rattus norvegicus) (UniProt O88943). The experiment can be described thus: KCNQ2 channel blockers in CHO-K1 cells – cell-based, FluxOR thallium flux, B-score, primary screen (AID 2156). The conditions noted are these: 20 min, at 10 µM; hits give low values.
On to `CCOC(=O)c1c(NC(=O)CN2C(=O)NC3(CCC(C)CC3)C2=O)sc(C)c1CC` (configuration not stated), for which the B-score entry was “inactive”.

Regarding `CC(=O)N1CCN(C(=O)c2cc(-c3ccc(C)o3)nc3ccccc23)CC1`, the B-score entry is “inactive”. The value for `C#CCNC(=O)[C@H](Cc1ccc(C(=O)c2ccccc2)cc1)NC(=O)OC(C)(C)C` was “inactive”; that for `COc1cc(C(=O)N(C)Cc2cccc(OC)c2OC)ccc1OCC(=O)Nc1cccc(C(F)(F)F)c1` was -4.11. Take `CCOC(=O)c1sc(=NC(=O)c2ccc(Br)cc2)n(C)c1C`: the B-score entry is “inactive”.

In the case of `CCOC(=O)C(Cc1ccc(N)cc1)N1C(=O)c2ccccc2C1=O` (configuration not stated), the B-score entry was “inactive”. Turning to `CN1C(C(=O)NCC2CC2)CC2Cn3c(nc4ccccc43)C21` (configuration not stated), the B-score result was “inactive”. As to `Cc1nc(-c2ccc(F)cc2)c(CC(=O)Nc2cccc(S(=O)(=O)N3CCOCC3)c2)s1`, the B-score is -0.75.

Take `O=C(CSc1nc(=O)n2ccccc2n1)Nc1ccc2c(c1)OCCO2`: the B-score was -1.2.

As to `CCOC(=O)C1CCN(C(=O)COC(=O)C2CCN(S(=O)(=O)c3ccc4c(c3)OCCO4)CC2)CC1`, the B-score entry was “inactive”. `CCOc1cc(/C=N/NC(=O)c2cccc(S(=O)(=O)N3CCOCC3)c2)ccc1OCC(=O)N(C)C`: the B-score was -0.36.

For the molecule `Cc1cccc(N2CC(C(=O)Nc3ccccc3N3CCCC3)CC2=O)c1C` (configuration not stated), the B-score entry was “inactive”. As for `COc1ccc2c(c1)O/C(=C\c1ccccc1O)C2=O`, the B-score was -0.61.

On to `O=C(c1cncc(Br)c1)N1CCN(c2ccc([N+](=O)[O-])cc2)CC1`, for which the B-score was -4.15. For the molecule `CC1CN(c2nc(Nc3ccccc3)nc(N)c2[N+](=O)[O-])CC(C)O1` (configuration not stated), the B-score is -0.73. On to `Cc1cc(Cl)c2oc(C(=O)N(C)C(C)c3ccccn3)c(C)c2c1` (configuration not stated), for which the B-score was -5.81 (active). The value for `N#CC1(NC(=O)COC(=O)CSc2ccc(F)cc2)CCCCC1` was “inactive”.

`Cc1ccc(NC(=O)C2CC(=O)N(c3ccc4c(c3)OCCO4)C2)cc1S(=O)(=O)N1CCCCCC1` (configuration not stated): the B-score was -1.45. For `COc1ccc(-c2cnc(SCCNC(=O)c3ccc4c(c3)OCO4)[nH]2)cc1`, the B-score result was “inactive”. On to `CCOC(=O)N1CCN(C(=O)COc2ccc3oc4c(c3c2)CCCC4)CC1`, for which the B-score result is “inactive”. The value for `Cc1ccc(S(=O)(=O)N2CCOCC2)cc1C(=O)Nc1ccccc1N1CCCC1` was -6.63 (active). With `Cn1nccc1C(=O)NC1CCCc2c1cnn2-c1ccccc1F` (configuration not stated), the B-score entry is “inactive”. The same measure for `Cc1ccc2c(c1)N(C(=O)CCC(=O)N1CCc3ccccc3C1)CCO2`: -5.74 (active). Turning to `CCOC(=O)CSc1nc2c(c(=O)n(C)c(=O)n2C)n1Cc1ccccc1F`, the B-score result was “inactive”. The value for `Cc1ccc(C)c(-n2cc(CN3CCN(C(=O)c4ncn[nH]4)CC3)c(-c3ccccc3)n2)c1` was -1.41; that for `Cc1ccc(SCC(=O)c2cc(C)c(OC(=S)N(C)C)c(C)c2)cc1` was -7.36 (active).

On to `COc1ccccc1CNC(=O)CSc1nc(=O)n(Cc2ccncc2)c2c1CCC2`, for which the B-score is -0.12. Regarding `CCN1CCN(c2c(Cl)cccc2NC(=O)c2ccc(Br)o2)CC1`, the B-score was -6.14 (active). The same measure for `COc1cnn(-c2ccc([N+](=O)[O-])cc2)c(=O)c1Cl`: -0.13. As for `CSCc1cc(N(C)C)nc(SCc2ccc(Cl)cc2Cl)n1`, the B-score is -9.71 (active). The value for `Cc1ccc(N2C(=O)C3CC3C2=O)cc1` (configuration not stated) was “inactive”; that for `COc1cccc(NC(=O)CN(C)C(=O)CSCc2nc3scc(-c4cccs4)c3c(=O)[nH]2)c1` was “inactive”. The same measure for `O=C(COc1coc(CN2CCN(c3ccccc3)CC2)cc1=O)N1CCc2ccccc21`: “inactive”; for `O=C(Nc1cccc(F)c1)NC1CCCc2ccccc21` (configuration not stated): -5.61 (active); for `COc1ccc(COC(=O)NC(C(=O)O)c2ccccc2)cc1` (configuration not stated): “inactive”. Consider `Cc1ccc(Cc2nnc(SCC(=O)Nc3ccc(C)cc3C)[nH]c2=O)cc1`, for which the B-score result is “inactive”. As to `CCC1CCC/C1=N\NC(=O)c1ccc(Cl)cc1` (configuration not stated), the B-score result was “inactive”. For `C=CCCN(Cc1ccccc1)S(=O)(=O)c1ccccc1Br`, the B-score entry was “inactive”.

For the molecule `CC(Sc1nn(-c2ccc(Cl)cc2)c(=S)s1)C(=O)NCC1CCCO1` (configuration not stated), the B-score is -0.45. In the case of `Cc1cccc(N2CCN(C(c3ccc(N(C)C)cc3)c3nnnn3C(C)(C)C)CC2)c1C` (configuration not stated), the B-score is -6.02 (active). Turning to `CCOC(=O)c1c(NC(=O)CCC(=O)NCc2ccco2)sc2c1CCCC2`, the B-score entry was “inactive”. Take `C=CCOC(=O)C1=C(C)NC(C)=C(C(=O)OCC=C)C1c1cccs1`: the B-score was -2.85. Consider `CN(N)c1nc(N2CCCC2)nc(N2CCCC2)n1`, for which the B-score was -0.33. `Cc1nn(C)c(C)c1NS(=O)(=O)c1ccc(OC(F)(F)F)cc1`: the B-score entry is “inactive”. The value for `O=C(NCCS(=O)(=O)N1CCN(c2ccc(F)cc2)CC1)c1ccc2c(c1)OCO2` was “inactive”; that for `CCOC(=O)C(C)Sc1nc2ccccc2c(=O)n1CC1CCCCC1` (configuration not stated) was -10.1 (active). As for `Cc1ccc(C)c(OCCC(=O)OCC(=O)NC(=O)NCc2ccccc2)c1`, the B-score entry is “inactive”. For `Cc1ccc(-c2nn(-c3ccccc3)cc2CN(Cc2ccccc2)C(=O)CCC(=O)O)o1`, the B-score result is “inactive”.

Consider `CCOc1cc(-c2nc3cc(C)ccn3c2NCC2CCCO2)ccc1O` (configuration not stated), for which the B-score is -5.56 (active). The same measure for `O=C(COc1coc(CN2CCN(c3ccccc3F)CC2)cc1=O)N1CCc2ccccc21`: “inactive”; for `Cc1ccc(-c2nc3ccccc3[nH]2)cc1N`: -0.17; for `Cc1cccc(OCC(=O)NCCCNC(=O)c2ccccn2)c1`: -0.01. With `CC(OC(=O)CCCc1c[nH]c2ccccc12)C(=O)Nc1ccc(S(N)(=O)=O)cc1` (configuration not stated), the B-score was -1.39. The value for `Cc1ccc(CNC(=O)CN2CCN(Cc3ccc(Cl)cc3)C2=O)cc1` was -0.18; that for `COc1ccc(C(=O)c2c3ccc([N+](=O)[O-])cc3[n+]([O-])n2CCCN)cc1` was -0.22; that for `O=C(c1cc(C(=O)N2CCN(c3ccc(F)cc3)CC2)cc([N+](=O)[O-])c1)N1CCN(c2ccc(F)cc2)CC1` was -5.93 (active).

On to `CC12CCC(C(=O)N3CCN(c4ncccn4)CC3)(c3nc4ccccc4nc31)C2(C)C` (configuration not stated), for which the B-score is -6.6 (active). For the molecule `CNS(=O)(=O)c1cccc(C(=O)NC2CCCc3ccccc32)c1` (configuration not stated), the B-score was -2.62.

In the case of `CCCCN(C(=O)c1ccc(C)o1)c1c(N)n(CCCC)c(=O)[nH]c1=O`, the B-score result is “inactive”. The value for `CCN(CC(=O)Nc1ccc(NC(C)=O)cc1)C(=O)C1CC(=O)N(Cc2ccc(C)cc2)C1` (configuration not stated) was -0.36. As for `O=C(CCCN1C(=O)/C(=C/c2ccco2)SC1=S)Nc1ccccc1`, the B-score is -0.39.

As to `Cc1ccc(C(=O)CN2C(=O)NC3(CCc4ccccc43)C2=O)c(C)c1` (configuration not stated), the B-score was -1.41. For the molecule `O=C(Nc1cn(-c2ccccc2)nc1-c1ccccc1)c1ccccc1`, the B-score was -2.94.

For the molecule `CC1(c2ccccc2)CC(C)(C)N(C(=O)c2cc([N+](=O)[O-])cc([N+](=O)[O-])c2)c2ccccc21` (configuration not stated), the B-score was -1.63. As to `C=CCn1c(SCc2c(C)noc2C)nc2sc3c(c2c1=O)CCC(C)C3` (configuration not stated), the B-score was -3.13. As to `COc1ccc(-c2cc(C(=O)Nc3ccccc3O)c3ccccc3n2)cc1`, the B-score is -1.2. For `Cc1ccc2c(c1)N(C(=O)CCC(=O)NCc1cccnc1)CCO2`, the B-score is -0.11. Turning to `O=C(Nc1cccc(F)c1)[C@@H]1CCCN1`, the B-score is -0.48. In the case of `C[C@H](NC(=O)c1ccccc1Cl)C(=O)OCCOc1cccc(Cl)c1`, the B-score is -6.72 (active). `Cc1csc2nc(O)c(C(=O)NCCN3CCOCC3)c(=O)n12`: the B-score result is “inactive”. As for `CC(C)c1ccccc1OCC(O)CN(CC(O)COc1cccc2ccccc12)C(C)C` (configuration not stated), the B-score was -6.3 (active). With `CCc1nc(SCC(=O)NNC(=O)c2ccc(C)cc2)c2ccccc2n1`, the B-score is -1.77. Turning to `O=C(OCC(=O)N1CCCC1=O)c1cc(S(=O)(=O)N2CCOCC2)ccc1Cl`, the B-score was -0.84. As for `CC(=O)O[C@H]1CC[C@@]2(C)[C@@H](CC[C@@H]3[C@@H]2CC[C@]2(C)[C@@H](C(C)(C)O)C[C@@H]32)C1`, the B-score entry is “inactive”. As for `Cc1ccc(S(=O)(=O)N2CCN(C(=O)Cc3sc(C)nc3-c3ccc(F)cc3)CC2)c(C)c1`, the B-score was -0.7. As for `CC(C)n1c(COc2ccccc2)nc2ccccc21`, the B-score is -0.24.

Consider `Cc1ccccc1NC(=O)C(C)OC(=O)CCC(=O)N(CC(C)C)c1c(N)n(CC(C)C)c(=O)[nH]c1=O` (configuration not stated), for which the B-score entry was “inactive”. Regarding `C=CCn1c(SCc2csc(C)n2)nc2scc(-c3ccc(C)o3)c2c1=O`, the B-score was -5.75 (active). The value for `O=C(CCN1C(=O)C2CCCCC2C1=O)Nc1ccc(OC(F)F)cc1` (configuration not stated) was -1.21; that for `C=CCNC(=O)CSc1nc2scc(-c3ccco3)c2c(=O)n1CC=C` was -1; that for `COc1ccc(CNC(=O)CNC(=O)c2sc3ccccc3c2Cl)cc1OC` was “inactive”.

In the case of `Cc1ccc(S(=O)(=O)N(C)c2ccc(OCC(=O)OCC(=O)N(CC#N)c3ccccc3)cc2)cc1`, the B-score entry was “inactive”. On to `O=C(c1cc(-c2ccc(Cl)s2)nc2ccccc12)N1CCOCC1`, for which the B-score is -6 (active). Take `COCCN1C(=O)c2oc3c(C)cc(C)cc3c(=O)c2C1c1cccc(O)c1` (configuration not stated): the B-score is -6.4 (active).

Turning to `O=C(CCN1CCc2ccccc2C(O)(c2ccccc2)C1)c1ccc2c(c1)OCCO2` (configuration not stated), the B-score was -6.97 (active). With `CSc1ccc(/C=C2\NC(=O)NC2=O)cc1`, the B-score entry is “inactive”. The value for `COc1cccc(-c2cc3nc4c(c(N5CCC6(CC5)OCCO6)n3n2)CCCC4)c1` was -5.95 (active); that for `COC(=O)C1=C(C)N(c2ccc(Br)cc2)C(=O)/C1=C\c1ccco1` was -1.96; that for `COc1ccc(/C(C)=N/NC(=O)CCC(=O)Nc2ccc(Cl)cc2Cl)c(OC)c1` was -2.5.

`CCN1C(=O)[C@H]2[C@@H](c3ccc(C)cc3)N3C(=O)N(c4cccc(Br)c4)C(=O)[C@@]3(CC)[C@H]2C1=O`: the B-score is -0.8. The same measure for `Cc1cc(C)c2[nH]c(=O)c(C(c3nnnn3Cc3ccc4c(c3)OCO4)N3CCCC3)cc2c1` (configuration not stated): -6.38 (active); for `CCOC(=O)c1c(NC(=O)Cn2nc(C(F)(F)F)cc2C)sc2c1CCC2`: -0.09.
